From PubChem BioAssay (NCI)
Compounds without any hit were thinned out: in the full panel of roughly 83,000, 20% have a hit.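 The test compound was applied at a single concentration to cells in 96-well plates for 48 hours, and percent growth was recorded.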 Activity calls are given as the source filed them. How the source made its calls: active means growth percent below 10; inactive means the rest.

Legend:
Test in all cases: NCI-60 one-dose screen, 48 h (100 = growth as untreated, 0 = no growth, -100 = all killed)
Conditions in all cases: 10 µM unless noted
EKVX NSCLC = test system: EKVX NSCLC
SN12C renal = test system: SN12C renal
UO-31 renal = test system: UO-31 renal
TK-10 renal = test system: TK-10 renal
ACHN renal = test system: ACHN renal
A498 renal = test system: A498 renal
CCRF-CEM leukemia = test system: CCRF-CEM leukemia
MOLT-4 leukemia = test system: MOLT-4 leukemia
CAKI-1 renal = test system: CAKI-1 renal

Measured: growth

COC(=O)c1ccc(NC(N)=NCCC(C)(C)c2ccc(C(F)(F)F)cc2)nc1
active: MOLT-4 leukemia 4.23%
inactive: EKVX NSCLC 20.3% | SN12C renal 53.4% | UO-31 renal 34.2% | TK-10 renal 49.6% | ACHN renal 65.2% | A498 renal 51.8% | CCRF-CEM leukemia 34.2%

O=[N+]([O-])c1cc(F)c2cccnc2c1O
inactive: EKVX NSCLC 110% | SN12C renal 93.5% | UO-31 renal 73.6% | TK-10 renal 152% | ACHN renal 89.4% | CCRF-CEM leukemia 120%

COc1cccc(OCC(O)CN2CCN(c3ccccc3)CC2)c1 (configuration not stated)
inactive: EKVX NSCLC 103% | SN12C renal 105% | UO-31 renal 96.3% | ACHN renal 109% | A498 renal 90.6% | CCRF-CEM leukemia 121%

O=C(NCCNC(=O)c1cc(S(=O)(=O)NCCc2ccccc2)c(O)c(O)c1O)c1cc(S(=O)(=O)NCCc2ccccc2)c(O)c(O)c1O
inactive: EKVX NSCLC 49.9% | SN12C renal 52.3% | UO-31 renal 46.5% | TK-10 renal 96.6% | A498 renal 87.3% | CCRF-CEM leukemia 45% | MOLT-4 leukemia 56.6%

CN(C)CCOc1nc2c3cccnc3cc(-c3cccc(Cl)c3)c2c2ncccc12
active: ACHN renal 6.48% | CCRF-CEM leukemia 6.83% | MOLT-4 leukemia -9.06%
inactive: EKVX NSCLC 34.3% | UO-31 renal 38.2% | TK-10 renal 28.5% | CAKI-1 renal 28.1% | A498 renal 43.7%

CCOc1c(C#N)c2c(N)ncnc2n1C1OC(CO)C(O)C1O (configuration not stated)
active: UO-31 renal 6.4% | A498 renal -13% | CCRF-CEM leukemia -8.09%
inactive: EKVX NSCLC 58.4% | SN12C renal 39.2% | TK-10 renal 88.4%

COc1cc(-c2csc(NC(=O)Nc3cccc(C(F)(F)F)c3)n2)cc(OC)c1OC
inactive: EKVX NSCLC 38.3% | UO-31 renal 46% | TK-10 renal 49.4% | ACHN renal 31.3% | CAKI-1 renal 48.2% | A498 renal 59.1% | CCRF-CEM leukemia 28.1% | MOLT-4 leukemia 18.1%

COc1ccc(Nc2ncccc2C(=O)NCc2cn(Cc3cc(OC)cc(OC)c3)nn2)cc1
inactive: EKVX NSCLC 92.5% | SN12C renal 109% | UO-31 renal 65.7% | ACHN renal 93.8% | CAKI-1 renal 101% | A498 renal 95.8% | MOLT-4 leukemia 82.7%

Nc1ncnc2c1N=C(c1ccc(F)cc1)CC(c1sc(Cl)nc1Cl)N2 (configuration not stated)
inactive: SN12C renal 81.3% | UO-31 renal 63.2% | TK-10 renal 93.2% | ACHN renal 95.5% | CAKI-1 renal 98% | A498 renal 68.9% | CCRF-CEM leukemia 29.1%

COc1cc(C)c2c(=O)c3c(oc2c1)C(=O)c1c(O)c(OC)cc(O)c1C3=O
inactive: EKVX NSCLC 32.6% | SN12C renal 16.8% | CAKI-1 renal 12.6% | A498 renal 89% | CCRF-CEM leukemia 10.4%
active: UO-31 renal 0.808% | ACHN renal 0.624%

O=C1/C(=C\c2cccn2Cc2ccc(F)cc2)c2ccccc2N1c1c(Cl)cccc1Cl
inactive: EKVX NSCLC 54.6% | UO-31 renal 51.8% | TK-10 renal 81% | ACHN renal 62.9% | CAKI-1 renal 67.5% | A498 renal 106% | CCRF-CEM leukemia 83% | MOLT-4 leukemia 74.1%

CCCc1n(Cc2ccc3ccccc3c2)c2ccccc2[n+]1Cc1ccc2ccccc2c1
active: EKVX NSCLC -4.84% | SN12C renal -48.4% | UO-31 renal -15.4% | TK-10 renal -79.7% | A498 renal -17.2% | CCRF-CEM leukemia -32.3% | MOLT-4 leukemia -58.9%

N#Cc1ccc(NC(=O)Nc2nc3ccc(OC(F)(F)F)cc3s2)cc1
active: EKVX NSCLC -6.94% | SN12C renal -4.65% | UO-31 renal -2.76% | ACHN renal -10.6% | CAKI-1 renal -15.5% | A498 renal -28.1% | CCRF-CEM leukemia 3.09% | MOLT-4 leukemia -13.9%

CCc1ccc2c(c1)N(CCO)C1=C(C(=O)OC1)C2c1cccc(Br)c1 (configuration not stated)
active: A498 renal 2.81%
inactive: EKVX NSCLC 47.4% | SN12C renal 53.5% | UO-31 renal 34% | TK-10 renal 45.4% | CAKI-1 renal 26.1% | CCRF-CEM leukemia 11.9% | MOLT-4 leukemia 19.3%

O=C1/C(=C\c2cccn2Cc2ccc(Cl)cc2)c2ccccc2N1c1c(Cl)cccc1Cl
inactive: EKVX NSCLC 62.2% | UO-31 renal 63% | TK-10 renal 87.6% | ACHN renal 65.7% | CAKI-1 renal 75% | A498 renal 98% | CCRF-CEM leukemia 82.4% | MOLT-4 leukemia 75.1%

NS(=O)(=O)c1ccc(N2N=C(c3ccc(Br)cc3)CC2c2cn(-c3ccccc3)nc2-c2ccc(Cl)cc2)cc1 (configuration not stated)
inactive: SN12C renal 78.6% | UO-31 renal 58.3% | TK-10 renal 112% | ACHN renal 86.5% | CAKI-1 renal 89% | A498 renal 113% | CCRF-CEM leukemia 70.8%

O=C1/C(=C\c2cccn2C(=O)c2ccccc2)c2ccccc2N1c1c(Cl)cccc1Cl
inactive: EKVX NSCLC 80.5% | UO-31 renal 66.8% | TK-10 renal 86.4% | ACHN renal 79% | CAKI-1 renal 87.8% | A498 renal 90.4% | CCRF-CEM leukemia 14.3%

CCOC(=O)C1=C(C)NC(SCc2nnc(-c3ccc(Cl)cc3)o2)=NC1c1ccc(Br)cc1 (configuration not stated)
active: MOLT-4 leukemia 8.29%
inactive: EKVX NSCLC 71.3% | UO-31 renal 52.6% | TK-10 renal 79.9% | ACHN renal 69.7% | CAKI-1 renal 67.2% | A498 renal 73.2% | CCRF-CEM leukemia 43.4%

COc1ccc(-c2nsc3c2NC(=O)CC3c2cccc(F)c2)cc1 (configuration not stated)
inactive: SN12C renal 55.7% | UO-31 renal 70.5% | TK-10 renal 51.6% | ACHN renal 66.2% | CAKI-1 renal 38.5% | A498 renal 28.7% | CCRF-CEM leukemia 49.5%

CCOC(=O)C1=C(C)NC(SCc2nnc(-c3ccc(Cl)cc3)o2)=NC1c1ccc(Cl)cc1 (configuration not stated)
inactive: EKVX NSCLC 80.2% | UO-31 renal 48.7% | TK-10 renal 77.5% | ACHN renal 64.1% | CAKI-1 renal 61.6% | A498 renal 80.7% | CCRF-CEM leukemia 39.7%
active: MOLT-4 leukemia 7.02%

Nc1nc2c(c3ncccc13)C(c1ccccc1)Cc1ncccc1-2 (configuration not stated)
inactive: EKVX NSCLC 78.8% | UO-31 renal 61.1% | TK-10 renal 89.9% | ACHN renal 84.4% | CAKI-1 renal 77.2% | A498 renal 78.2% | CCRF-CEM leukemia 72.3% | MOLT-4 leukemia 65.8%

CC(C)(C)CC(C)(C)NCc1cc(C(C)(C)C)cc(CNC(C)(C)CC(C)(C)C)c1O
inactive: EKVX NSCLC 37.2% | SN12C renal 69.3% | UO-31 renal 27.4% | ACHN renal 37.4% | CAKI-1 renal 55.3% | A498 renal 64.9% | CCRF-CEM leukemia 49.3% | MOLT-4 leukemia 30.3%

O=C(CCc1nc2sc3c(c2c(=O)[nH]1)CCC3)NCc1cn(-c2ccccc2)nc1-c1ccccc1
inactive: EKVX NSCLC 92% | UO-31 renal 98.5% | TK-10 renal 89.4% | ACHN renal 81.1% | CAKI-1 renal 92.5% | A498 renal 66.4% | CCRF-CEM leukemia 61% | MOLT-4 leukemia 59.6%

O=C(/C=C/c1cn(-c2ccccc2)nc1-c1cccc(Nc2ccnc3cc(Cl)ccc23)c1)c1ccc2c(c1)OCO2
inactive: SN12C renal 117% | UO-31 renal 84.8% | TK-10 renal 123% | ACHN renal 105% | CAKI-1 renal 100% | A498 renal 92.3% | CCRF-CEM leukemia 17.2%

COc1ccc(/C=C2\Cc3c(Br)cccc3C2=O)c(OC)c1
inactive: EKVX NSCLC 59.8% | UO-31 renal 78.3% | TK-10 renal 90.6% | ACHN renal 59.8% | CAKI-1 renal 79.4% | A498 renal 83.1% | CCRF-CEM leukemia 97.8% | MOLT-4 leukemia 94.1%

Cc1cc(Cl)c2ccc(N(C)C)cc2n1
inactive: SN12C renal 98% | UO-31 renal 84.4% | TK-10 renal 109% | ACHN renal 97.6% | CAKI-1 renal 93% | A498 renal 92.6% | CCRF-CEM leukemia 95.9%

Clc1ccc2c(c1)-n1cccc1C(c1ccc3ccccc3c1)=NC2
inactive: EKVX NSCLC 99.5% | SN12C renal 124% | UO-31 renal 64.8% | ACHN renal 91.7% | CCRF-CEM leukemia 84.6%

CC(=O)[C@H]1CC[C@H]2[C@@H]3CC[C@H]4CC=CC[C@]4(C)[C@H]3CC[C@]12C
inactive: SN12C renal 96.1% | UO-31 renal 83.7% | TK-10 renal 85.9% | ACHN renal 92.4% | CAKI-1 renal 72.9% | A498 renal 103%

CNC(=O)c1cc(Oc2ccc(NC(=O)c3nc(S(C)(=O)=O)n(C)c3-c3ccc(F)cc3)cc2)ccn1
inactive: EKVX NSCLC 71.2% | SN12C renal 54.9% | UO-31 renal 47.9% | TK-10 renal 68.5% | A498 renal 38% | CCRF-CEM leukemia 85% | MOLT-4 leukemia 62.4%

Cn1c(=O)c2[nH]c(Cc3ccc4c(c3)OCO4)nc2n(C)c1=O
inactive: EKVX NSCLC 97.8% | SN12C renal 95.1% | UO-31 renal 93.5% | TK-10 renal 113% | ACHN renal 92.1% | CCRF-CEM leukemia 87% | MOLT-4 leukemia 122%

CCSc1ccc([C@@H]2[C@@H](N)C(=O)N2c2cc(OC)c(OC)c(OC)c2)cc1
inactive: EKVX NSCLC 41% | SN12C renal 49.6% | UO-31 renal 49.4% | TK-10 renal 58.9% | CCRF-CEM leukemia 11.6% | MOLT-4 leukemia 13.1%
active: A498 renal 3.94%

Cc1ccc(NC(=O)c2[nH]c(SCCN(C)C)nc2-c2ccc(F)cc2)cc1C#Cc1cnc2cccnn12
active: UO-31 renal -77.2% | CCRF-CEM leukemia 1.64%
inactive: EKVX NSCLC 38.2% | SN12C renal 87.3% | TK-10 renal 105% | A498 renal 102% | MOLT-4 leukemia 55.1%

O=C1OCC2=C1C(c1cccc(Br)c1)c1cc3c(cc1N2CCO)OCCO3 (configuration not stated)
inactive: EKVX NSCLC 44.1% | SN12C renal 26.7% | UO-31 renal 18.1% | ACHN renal 33.8% | CAKI-1 renal 15% | MOLT-4 leukemia 20.5%
active: A498 renal -11% | CCRF-CEM leukemia 9.31%

CN(C)CCOc1nc2c3ccncc3cc(-c3cccc(Cl)c3)c2c2cnccc12
inactive: EKVX NSCLC 37.4% | UO-31 renal 14.9% | TK-10 renal 30.7% | ACHN renal 14.5% | CAKI-1 renal 29.6% | A498 renal 35.5%
active: CCRF-CEM leukemia 3.4% | MOLT-4 leukemia -14.7%
